# In the supplement of paper PMC11732987, “Enantioselective OTUD7B fragment discovery through chemoproteomics screening and high-throughput optimisation” (Communications Chemistry, 2025):
# Values without a mark were called inactive.
# Columns and labels:
# Experiment in all cases: log2 ratio of Biotin-Ahx-Ub-VS probe labelling (fragment/DMSO); higher = less target engagement (more negative = stronger competition), active = hit call of the paper (q ≤ 0.05, log2 ratio ≤ -1)
# Conditions in all cases: compound concentration: 200 uM; treatment time: 3 h
# OTUD6B = target: T1, OTUD6B (UniProt Q8N6M0)
# T1 sequence (whole entry): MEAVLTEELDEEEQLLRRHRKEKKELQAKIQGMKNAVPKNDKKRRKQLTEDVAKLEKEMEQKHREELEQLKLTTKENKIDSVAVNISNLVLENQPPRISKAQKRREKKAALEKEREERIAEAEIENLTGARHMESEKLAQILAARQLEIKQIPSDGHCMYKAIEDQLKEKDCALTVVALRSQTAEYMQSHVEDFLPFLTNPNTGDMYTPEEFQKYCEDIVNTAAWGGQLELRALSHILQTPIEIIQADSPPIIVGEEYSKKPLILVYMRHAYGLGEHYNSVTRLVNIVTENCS
# Outline: (§1)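 HEK293T lysate (495 µg per sample, in Tris/CHAPS/IGEPAL buffer with protease inhibitors) was exposed in triplicate for 3 h to fragment at 200 µM or to vehicle, then to Biotin-Ahx-Ub-VS at 0.5 µM final for 1 h. Labelled DUBs were enriched on NeutrAvidin, digested with LysC and trypsin, and analysed by diaPASEF LC-MS/MS. Spectronaut label-free quantities were normalised to the global median, and values are average log2 ratios of fragment over vehicle from an unpaired t-test. Only proteins with ≥2 unique peptides were used.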
# OTUD7B = target: T2, OTUD7B (UniProt Q6GQQ9)
# T2 sequence (whole entry): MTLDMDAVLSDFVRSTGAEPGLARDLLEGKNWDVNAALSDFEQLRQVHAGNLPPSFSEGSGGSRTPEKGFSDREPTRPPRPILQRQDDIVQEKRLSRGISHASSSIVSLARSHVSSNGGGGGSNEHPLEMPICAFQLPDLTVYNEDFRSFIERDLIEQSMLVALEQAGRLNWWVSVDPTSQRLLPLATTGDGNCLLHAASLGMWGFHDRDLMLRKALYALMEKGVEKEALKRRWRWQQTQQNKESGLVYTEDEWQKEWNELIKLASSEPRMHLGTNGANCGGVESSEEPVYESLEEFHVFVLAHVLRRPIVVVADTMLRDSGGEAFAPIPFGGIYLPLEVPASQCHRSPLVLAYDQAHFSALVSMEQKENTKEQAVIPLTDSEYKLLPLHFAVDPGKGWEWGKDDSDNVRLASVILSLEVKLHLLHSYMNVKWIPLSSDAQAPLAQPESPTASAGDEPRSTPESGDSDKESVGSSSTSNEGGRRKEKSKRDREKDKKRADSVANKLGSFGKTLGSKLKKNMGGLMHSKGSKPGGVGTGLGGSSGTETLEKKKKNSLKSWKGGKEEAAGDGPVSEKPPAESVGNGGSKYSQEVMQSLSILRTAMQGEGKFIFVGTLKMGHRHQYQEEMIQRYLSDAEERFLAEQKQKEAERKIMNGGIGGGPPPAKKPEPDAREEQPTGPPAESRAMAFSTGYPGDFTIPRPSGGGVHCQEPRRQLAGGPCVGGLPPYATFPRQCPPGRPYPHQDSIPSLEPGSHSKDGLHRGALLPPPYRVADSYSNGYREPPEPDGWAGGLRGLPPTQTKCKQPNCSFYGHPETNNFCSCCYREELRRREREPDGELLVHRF
# Outline: as §1
# PRPF8 = PRPF8 (UniProt Q6P2Q9)
# Outline: as §1
# PSMD7 = target: T3, PSMD7 (UniProt P51665)
# T3 sequence (whole entry): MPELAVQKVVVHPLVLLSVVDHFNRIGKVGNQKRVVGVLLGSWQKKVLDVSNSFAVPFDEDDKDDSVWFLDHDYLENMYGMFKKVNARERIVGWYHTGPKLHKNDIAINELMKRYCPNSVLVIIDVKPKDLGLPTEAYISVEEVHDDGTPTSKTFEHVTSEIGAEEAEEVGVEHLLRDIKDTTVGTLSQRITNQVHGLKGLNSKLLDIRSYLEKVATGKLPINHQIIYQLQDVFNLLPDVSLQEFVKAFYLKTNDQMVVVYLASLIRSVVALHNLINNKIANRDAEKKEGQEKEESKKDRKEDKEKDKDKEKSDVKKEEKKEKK
# Outline: as §1
# UCHL1 = UCHL1 (UniProt P09936)
# Outline: as §1
# UCHL3 = target: T4, UCHL3 (UniProt P15374)
# T4 sequence (whole entry): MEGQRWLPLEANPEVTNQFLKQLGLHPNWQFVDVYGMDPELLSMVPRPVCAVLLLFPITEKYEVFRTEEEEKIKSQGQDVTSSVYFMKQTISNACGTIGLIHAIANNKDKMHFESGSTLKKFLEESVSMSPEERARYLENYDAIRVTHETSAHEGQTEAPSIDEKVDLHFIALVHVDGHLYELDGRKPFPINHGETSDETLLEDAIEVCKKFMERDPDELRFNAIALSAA
# Outline: as §1
# UCHL5 = target: T5, UCHL5 (UniProt Q9Y5K5)
# T5 sequence (whole entry): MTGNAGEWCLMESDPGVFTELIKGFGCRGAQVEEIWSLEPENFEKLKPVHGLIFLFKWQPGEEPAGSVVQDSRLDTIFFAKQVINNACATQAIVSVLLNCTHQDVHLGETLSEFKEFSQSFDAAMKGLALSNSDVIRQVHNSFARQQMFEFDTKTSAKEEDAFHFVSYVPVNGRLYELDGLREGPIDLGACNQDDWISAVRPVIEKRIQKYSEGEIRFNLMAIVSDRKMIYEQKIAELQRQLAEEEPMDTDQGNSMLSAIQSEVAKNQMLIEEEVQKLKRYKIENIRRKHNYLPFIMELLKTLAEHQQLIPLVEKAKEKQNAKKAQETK
# Outline: as §1
# USP10 = USP10 (UniProt Q14694)
# Outline: as §1
# USP15 = target: T6, USP15 (UniProt Q9Y4E8)
# T6 sequence (whole entry): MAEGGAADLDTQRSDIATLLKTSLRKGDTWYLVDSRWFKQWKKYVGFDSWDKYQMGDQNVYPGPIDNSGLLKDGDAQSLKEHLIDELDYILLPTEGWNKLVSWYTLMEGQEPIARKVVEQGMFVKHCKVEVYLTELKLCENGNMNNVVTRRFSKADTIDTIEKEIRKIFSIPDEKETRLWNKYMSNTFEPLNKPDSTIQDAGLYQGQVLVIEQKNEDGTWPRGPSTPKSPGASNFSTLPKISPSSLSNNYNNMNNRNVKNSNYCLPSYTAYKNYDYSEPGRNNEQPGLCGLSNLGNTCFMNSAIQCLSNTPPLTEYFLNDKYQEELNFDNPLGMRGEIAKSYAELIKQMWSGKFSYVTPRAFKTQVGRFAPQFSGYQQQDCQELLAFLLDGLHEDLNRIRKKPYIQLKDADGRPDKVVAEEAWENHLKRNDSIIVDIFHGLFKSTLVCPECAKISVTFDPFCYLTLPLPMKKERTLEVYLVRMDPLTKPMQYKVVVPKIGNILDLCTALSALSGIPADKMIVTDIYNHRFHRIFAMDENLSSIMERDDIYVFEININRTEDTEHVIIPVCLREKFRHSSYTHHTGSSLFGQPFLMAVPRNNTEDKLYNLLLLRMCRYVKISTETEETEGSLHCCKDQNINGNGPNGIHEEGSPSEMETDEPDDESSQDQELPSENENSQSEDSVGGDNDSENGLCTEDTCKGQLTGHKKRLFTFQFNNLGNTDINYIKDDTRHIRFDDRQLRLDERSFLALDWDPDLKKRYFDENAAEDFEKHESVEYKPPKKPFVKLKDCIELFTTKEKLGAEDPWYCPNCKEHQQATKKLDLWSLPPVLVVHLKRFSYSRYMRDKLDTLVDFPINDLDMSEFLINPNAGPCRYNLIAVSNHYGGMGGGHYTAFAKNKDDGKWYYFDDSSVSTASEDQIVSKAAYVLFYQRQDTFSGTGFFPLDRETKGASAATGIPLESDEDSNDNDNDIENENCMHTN
# Outline: as §1
# USP16 = USP16 (UniProt Q9Y5T5)
# Outline: as §1
# Chain of USP10 (Q14694 whole entry): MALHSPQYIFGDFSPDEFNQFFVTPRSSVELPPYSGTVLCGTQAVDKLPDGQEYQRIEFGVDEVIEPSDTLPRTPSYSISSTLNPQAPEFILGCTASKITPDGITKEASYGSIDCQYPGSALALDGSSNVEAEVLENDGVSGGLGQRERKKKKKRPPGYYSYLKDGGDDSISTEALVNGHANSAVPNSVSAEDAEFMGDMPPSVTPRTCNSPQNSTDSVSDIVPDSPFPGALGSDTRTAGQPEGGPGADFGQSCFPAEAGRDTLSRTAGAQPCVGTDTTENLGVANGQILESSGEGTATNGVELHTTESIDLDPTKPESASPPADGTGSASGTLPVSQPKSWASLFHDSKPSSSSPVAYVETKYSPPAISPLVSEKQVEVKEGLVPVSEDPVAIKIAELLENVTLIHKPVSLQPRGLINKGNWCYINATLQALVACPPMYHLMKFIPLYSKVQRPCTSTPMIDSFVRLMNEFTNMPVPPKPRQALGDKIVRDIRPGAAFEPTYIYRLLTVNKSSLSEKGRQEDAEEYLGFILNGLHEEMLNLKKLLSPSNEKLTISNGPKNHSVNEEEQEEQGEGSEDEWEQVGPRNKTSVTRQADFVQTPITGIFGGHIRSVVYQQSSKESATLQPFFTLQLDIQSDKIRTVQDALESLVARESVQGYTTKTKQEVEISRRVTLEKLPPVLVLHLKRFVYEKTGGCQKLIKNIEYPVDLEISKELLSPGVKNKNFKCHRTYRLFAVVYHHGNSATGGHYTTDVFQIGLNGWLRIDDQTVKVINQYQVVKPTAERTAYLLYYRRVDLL
# Chain of USP16 (Q9Y5T5 whole entry, looked up): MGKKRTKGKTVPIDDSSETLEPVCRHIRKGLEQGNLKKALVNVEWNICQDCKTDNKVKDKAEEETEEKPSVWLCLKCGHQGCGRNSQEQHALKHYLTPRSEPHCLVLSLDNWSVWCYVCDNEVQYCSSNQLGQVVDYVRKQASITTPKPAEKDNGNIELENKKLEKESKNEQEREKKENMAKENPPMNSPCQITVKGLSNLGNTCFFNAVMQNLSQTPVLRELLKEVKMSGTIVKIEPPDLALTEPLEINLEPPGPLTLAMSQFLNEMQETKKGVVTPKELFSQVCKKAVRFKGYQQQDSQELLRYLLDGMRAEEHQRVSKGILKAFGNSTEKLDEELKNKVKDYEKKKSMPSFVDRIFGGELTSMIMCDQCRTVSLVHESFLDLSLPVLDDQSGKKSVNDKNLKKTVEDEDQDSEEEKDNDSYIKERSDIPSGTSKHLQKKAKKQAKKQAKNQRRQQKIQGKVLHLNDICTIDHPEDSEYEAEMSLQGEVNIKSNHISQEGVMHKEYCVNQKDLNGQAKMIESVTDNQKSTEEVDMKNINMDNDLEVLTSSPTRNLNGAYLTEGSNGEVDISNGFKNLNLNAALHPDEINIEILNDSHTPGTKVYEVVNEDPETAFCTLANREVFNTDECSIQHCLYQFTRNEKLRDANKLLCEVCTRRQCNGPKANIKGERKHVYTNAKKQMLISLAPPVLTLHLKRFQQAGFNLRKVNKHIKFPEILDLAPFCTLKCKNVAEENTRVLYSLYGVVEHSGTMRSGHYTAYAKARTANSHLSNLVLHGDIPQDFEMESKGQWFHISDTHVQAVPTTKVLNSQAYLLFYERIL
# Chain of UCHL1 (P09936 whole entry, looked up): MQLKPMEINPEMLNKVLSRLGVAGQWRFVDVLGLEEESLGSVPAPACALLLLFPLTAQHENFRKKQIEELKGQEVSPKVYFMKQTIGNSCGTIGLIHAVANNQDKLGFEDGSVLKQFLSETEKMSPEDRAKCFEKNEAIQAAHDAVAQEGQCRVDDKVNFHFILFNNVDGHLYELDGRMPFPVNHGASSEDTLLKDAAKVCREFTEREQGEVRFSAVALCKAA
smiles,measurement,setting,value
CN(C)C(=O)c1ccc(NC(=O)CCl)cc1,log2 ratio of Biotin-Ahx-Ub-VS probe labelling,OTUD6B,-0.253
same,log2 ratio of Biotin-Ahx-Ub-VS probe labelling,OTUD7B,-0.664
same,log2 ratio of Biotin-Ahx-Ub-VS probe labelling,PRPF8,-0.106
same,log2 ratio of Biotin-Ahx-Ub-VS probe labelling,PSMD7,-0.259
same,log2 ratio of Biotin-Ahx-Ub-VS probe labelling,UCHL1,-1.46 (active)
same,log2 ratio of Biotin-Ahx-Ub-VS probe labelling,UCHL3,-0.282
same,log2 ratio of Biotin-Ahx-Ub-VS probe labelling,UCHL5,-0.194
same,log2 ratio of Biotin-Ahx-Ub-VS probe labelling,USP10,-0.0447
same,log2 ratio of Biotin-Ahx-Ub-VS probe labelling,USP15,0.0049
same,log2 ratio of Biotin-Ahx-Ub-VS probe labelling,USP16,-0.712
